Results from PubChem BioAssay AID1700 (The Scripps Research Institute Molecular Screening Center, 2009).
About 670 (0.23%) of roughly 290,000 compounds were called active. This excerpt belongs to a sample that is enriched for actives. A number with no mark means an inactive call.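 Rule for the calls: active = inhibition above a per-plate limit of that plate's mean compound inhibition plus 3 SD (cut at about 60% in these data); inactive = the rest.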

Assay: suppression of KLF5 promoter-driven luciferase – DLD-1 cells, luminescence, primary screen (AID 1700);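 note: 0% = DMSO wells and 100% = LY294002 at 200 µM; higher means less KLF5 promoter-driven luciferase light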
Settings: DLD-1 KLF5 promoter-luciferase reporter, at 5 µM, stronger effect = higher value

Row | Compound | inhibition
1 | Cc1ccccc1N1CCN(S(=O)(=O)c2ccc3ccccc3c2)CC1 | -6.9%
2 | Cc1cccc(NC(=O)CSCC(=O)Nc2nnc(C3CC3)s2)c1 | -22.8%
3 | COc1ccc(NCCc2ccccn2)cc1 | -36.1%
4 | CCc1ccc(OCC2c3cc(OC)c(OC)cc3CCN2C(C)=O)cc1 (stereo not given) | -8.46%
5 | CC(C)CCn1c(=O)c2c(nc3n2CCCN3Cc2ccccc2)n(C)c1=O | -4.63%
6 | Cc1ccc(-c2csc(NC3OC(=O)c4ccccc43)n2)cc1 (stereo not given) | 9.97%
7 | Cc1ccc2c(c1)N(S(=O)(=O)c1cc(-c3cc(C)no3)ccc1C)CCO2 | -37.9%
8 | O=C(N[C@@H](Cc1ccccc1)C(=O)OCc1ccccc1)c1nc[nH]c1C(=O)N[C@@H](Cc1ccccc1)C(=O)OCc1ccccc1 | -14.8%
9 | CCc1ccccc1S(=O)(=O)Cc1ccc(C(=O)NCCc2ccccc2)o1 | -41.4%
10 | C=CCn1c(=O)c(C(=O)NCc2ccc3c(c2)OCO3)c(O)c2ccccc21 | -23.1%
11 | O=C(N/N=C1\CCSC1)c1cc(Cl)ccc1O | -24.9%
12 | CN(c1ccccc1)S(=O)(=O)c1ccc2[nH]c(=O)[nH]c2c1 | -38.8%
13 | Oc1cccc(/C=N/Nc2ccc(Cl)nn2)c1O | 84.3% (active)
14 | Cc1ccc(OC(=O)c2cncc(Br)c2)c(C)c1 | -28.5%
15 | COc1ccc(Nc2cc(Cl)ccc2C(=O)O)cn1 | -11.6%
16 | Cc1ccc(-c2cc(=O)c3ccc(Cl)cc3[nH]2)cc1 | -4.81%
17 | CSc1nc(N(C)NC(=O)c2cccc(C)c2)c2ccccc2n1 | 83.5% (active)
18 | CCCCC(C(=O)NC(C)(C)C)N(Cc1ccccc1)C(=O)c1snc(C(N)=O)c1N (stereo not given) | -18.5%
19 | COc1ccccc1N1CCN(C(=O)c2cc(=O)c3cc(C)ccc3o2)CC1 | 15.1%
20 | O=C(c1cc(-c2ccc(Cl)cc2)on1)N1CCN(c2ccccc2)CC1 | -69.1%

Row | Compound | inhibition
21 | Cc1ccc(CSc2nsc(C)c2C#N)cc1 | -19.4%
22 | COC(=O)c1ccc(COc2ccc(/C=C/C(=O)c3ccc(OC)c(CSCC(=O)O)c3)cc2OC)cc1 | 26.8%
23 | CCn1c(SCC(=O)Nc2nccs2)nnc1-c1ccncc1 | 102% (active)
24 | CCOC(=O)c1sc(NC(=O)c2sc(C)nc2C)nc1C | 79% (active)
25 | O=C(O)CC/C(=C\c1cc2c(cc1Br)OCO2)c1nc2ccccc2s1 | -12.1%
26 | CCc1ccc(/C=N/NC(=O)c2nnn(-c3nonc3N)c2CN2CCc3ccccc32)cc1 | 9.12%
27 | CCOC(=O)C(C)Sc1nc2ccccc2c(=O)n1CC1CCCCC1 (stereo not given) | -3.75%
28 | Cc1ccc(/C=N/NC(=O)c2cc3ccccc3cc2O)o1 | -47.3%
29 | COc1ccc2[nH]cc(CCN3C(=O)c4ccc(C(=O)O)cc4C3=O)c2c1 | -177%
30 | Cc1ccc(S(=O)(=O)N(C)CC(=O)NCCc2c[nH]c3ccccc23)cc1 | -25.4%
31 | O=C(N/C(=C\c1ccc(O)cc1)C(=O)N1CCCCC1)c1ccccc1 | -7.29%
32 | CCn1c(SCC(=O)NC2CC2)nnc1-c1ccncc1 | -7.99%
33 | O=C(c1ccc(F)cc1)N1CCCC(C(=O)N2CCCCC2)C1 (stereo not given) | -2.28%
34 | O=C(Nc1cccc(Cl)c1)c1cc(S(=O)(=O)N2CCCCC2)c[nH]1 | -39.1%
35 | COc1cccc(-c2nc(CS(=O)CC(=O)NCc3ccc(F)cc3)c(C)o2)c1 (stereo not given) | -11.1%
36 | CCOc1ccc(C2C3=C(CCCC3=O)N(CC(=O)O)C3=C2C(=O)CCC3)cc1 | 0.17%
37 | COc1ccc(/C=N/NC(=O)c2ccccc2)cc1OS(=O)(=O)c1ccccc1 | -22.4%
38 | Clc1ccc(N/N=C/c2cccs2)nn1 | -13.3%
39 | O=C1CSc2ccc(S(=O)(=O)NCc3ccccc3)cc2N1 | 11.2%
40 | CCC(C(=O)NCc1cccnc1)n1nc(C)c2sc3ccccc3c2c1=O (stereo not given) | -24.5%
